Usually AC50 stands for the midpoint of the concentration-response curve, whichever way the signal moves.

Assay [1] is described as follows: ATG_M_32_CIS: Attagene CIS-FACTORIAL HepG2 Assay for M32 Transcription Factor (Internal Marker) (AID 2282949).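 Further: background control marker of the multiplexed CIS panel rather than a real target.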 To be noted: HepG2 Attagene cis-factorial M32 reporter, mRNA; actives raise or lower the signal. In a few lines:
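Following 24 h chemical exposure of HepG2 cells transiently expressing cis-promoter reporter constructs, reporter transcript levels were determined by RT-PCR with fluorescent labelling and capillary electrophoresis, then fitted bidirectionally against DMSO.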

A short description of assay [2]: ATG_M_06_CIS: Attagene CIS-FACTORIAL HepG2 Assay for M06 Transcription Factor (Internal Marker) (AID 2282950). To be noted: HepG2 Attagene CIS-FACTORIAL M06 internal marker reporter; actives raise or lower the signal. In a few lines: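 Cells (HepG2, transiently carrying cis-driven reporter units) receive chemical for 24 h before RNA isolation. Reporter cDNA is PCR-amplified, FAM-labelled by primer extension, HpaI-digested and sized on a capillary analyser.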

Assay [3] has as its target Hypoxia-inducible factor 1-alpha (Homo sapiens) (UniProt Q16665). Nature of the assay: ATG_HIF1a_CIS: Attagene CIS-FACTORIAL HepG2 Assay for human Hypoxia Inducible Factor 1 (HIF1A) (AID 2282951). Particulars: HepG2 Attagene cis-factorial HIF1a reporter transcription; actives raise or lower the signal. In a few lines:
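Fluorescence intensity of capillary-separated, 6-FAM-labelled reporter amplicons gives mRNA induction in HepG2 cells carrying transfected cis-promoter reporter units; cells exposed 24 h, responses fitted up or down from DMSO.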

In assay [4] the target is Hepatocyte nuclear factor 6 (Homo sapiens) (UniProt Q9UBC0). Nature of the assay: ATG_HNF6_CIS: Attagene CIS-FACTORIAL HepG2 Assay for human Hepatocyte Nuclear Factor 6 (HNF6) (AID 2282952). Particulars: HepG2 Attagene cis-factorial HNF6 reporter transcription; actives raise or lower the signal. In a few lines:
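HepG2 cells transiently transfected with cis-element-driven multiple reporter transcription units, dosed 24 h; reporter mRNA quantified by RT-PCR, FAM primer extension, HpaI digestion and capillary electrophoresis; bidirectional fit versus DMSO baseline.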

Assay [5] deals with Heat shock factor protein 1 (Homo sapiens) (UniProt Q00613). The assay can be described thus: ATG_HSE_CIS: Attagene CIS-FACTORIAL HepG2 Assay for human Heat Shock Transcription Factor 1 (HSE) (AID 2282953). To be noted: HepG2 HSE cis-reporter, Attagene RNA transcription; actives raise or lower the signal. The method in brief:
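Liver-derived HepG2 cells carry transiently introduced multiple reporter units governed by cis promoters. Reporter RNA measured 24 h post-dose through reverse transcription, PCR amplification, fluorescent labelling and capillary electrophoresis, normalised to DMSO.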

Assay [6] in a line: ATG_MRE_CIS: Attagene CIS-FACTORIAL HepG2 Assay for human Metal Responsive Element (MRE) (AID 2282954). Particulars: HepG2 MRE cis-reporter transcription, Attagene multiplex; actives raise or lower the signal. The method in brief:
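HepG2 cells transiently transfected with multiple cis-element reporter units measure endogenous MTF1-driven transcription. After 24 h compound exposure, reporter mRNA is quantified by RT-PCR with 6-FAM labelling, HpaI digestion and capillary electrophoresis; bidirectional fits versus DMSO.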

The nature of assay [7]: ATG_PBREM_CIS: Attagene CIS-FACTORIAL HepG2 Assay for human Phenobarbital-responsive Enhancer Module (PBREM) (AID 2282955). Particulars: HepG2 PBREM cis-reporter, Attagene multiplexed transcription; actives raise or lower the signal. The method in brief:
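Cells were transfected with cis-element reporter units and treated for 24 h, after which RNA was extracted and reporter transcripts measured by RT-PCR and capillary electrophoresis.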

In assay [8] the target is Paired box protein Pax-6 (Homo sapiens) (UniProt P26367). The assay can be described thus: ATG_Pax6_CIS: Attagene CIS-FACTORIAL HepG2 Assay for human Paired Box 6 (PAX6) (AID 2282956). To be noted: HepG2 CIS-FACTORIAL PAX6 reporter transcription, RNA readout; actives raise or lower the signal. The method in brief:
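Multiplexed cis-reporter HepG2 system; 24 h treatment; reporter mRNA read by RT-PCR/CE fluorescence; bidirectional fit vs DMSO.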

Assay [9] is described as follows: ATG_PXRE_CIS: Attagene CIS-FACTORIAL HepG2 Assay for human Pregnane X Receptor Element (PXRE) (AID 2282957). To be noted: HepG2 Attagene CIS-FACTORIAL PXRE reporter, mRNA; actives raise or lower the signal. The method in brief: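 HepG2 cells transiently transfected with cis-regulated multiple reporter transcription units; endogenous factor activity measured as reporter mRNA 24 h after dosing. RT-PCR, fluorescent primer extension, HpaI digestion, capillary electrophoresis; bidirectional fit versus DMSO baseline.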

Assay [10] can be described thus: ATG_PPRE_CIS: Attagene CIS-FACTORIAL HepG2 Assay for human Peroxisome Proliferator-activated Response Element (PPRE) (AID 2282958). Particulars: HepG2 PPRE cis-element reporter, Attagene transcription factor profiling; actives raise or lower the signal. In a few lines:
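In this cell-based multiplex, a PPRE cis element drives a reporter sequence in transiently transfected HepG2 cells. Following 24 h treatment, labeled cDNA amplicons are sized and quantified by capillary electrophoresis, with DMSO defining baseline.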

Assay [11] can be described thus: ATG_RORE_CIS: Attagene CIS-FACTORIAL HepG2 Assay for human RAR-related Orphan Receptor Element (RORE) (AID 2282959). Particulars: HepG2 Attagene cis-factorial RORE reporter, mRNA; actives raise or lower the signal. The method in brief:
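Endogenous factor activity at a cis response element is read as reporter transcript levels in HepG2 cells, 24 h post-dose. Transcripts are quantified by RT-PCR with capillary electrophoresis, and data fitted in both directions against DMSO.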

Assay [12] in a line: ATG_Sox_CIS: Attagene CIS-FACTORIAL HepG2 Assay for human SRY-box transcription factor (SOX) (AID 2282960). To be noted: HepG2 Attagene cis-factorial SOX reporter, mRNA; actives raise or lower the signal. The method in brief:
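Measures mRNA induction of a SOX1-associated reporter in HepG2 after 24 h dosing. Fluorescently labelled RT-PCR fragments are separated by capillary electrophoresis, and gain or loss relative to DMSO control is fitted.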

The target of assay [13] is Transcription factor Sp1 (Homo sapiens) (UniProt P08047). The assay can be described thus: ATG_Sp1_CIS: Attagene CIS-FACTORIAL HepG2 Assay for human Specificity Protein 1 (Sp1) (AID 2282961). Particulars: HepG2 Sp1 cis-reporter transcription, actives raise or lower the signal. In a few lines:
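Cells: HepG2, transiently transfected with cis-regulated multiplexed reporters. Exposure: 24 h. Detection: reporter transcripts amplified, fluorescently labeled, restriction-digested and sized by capillary electrophoresis. Analysis: bidirectional fit relative to DMSO.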

The nature of assay [14]: ATG_SREBP_CIS: Attagene CIS-FACTORIAL HepG2 Assay for human Sterol Regulatory Element Binding (SREBP) (AID 2282962). To be noted: HepG2 Attagene cis-factorial SREBP reporter, mRNA; actives raise or lower the signal. In a few lines:
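mRNA induction of transfected cis-promoter reporters in HepG2 cells, 24 h post-dose. Detection: RT-PCR with 6-FAM-labelled products, HpaI digest, capillary electrophoresis. DMSO served as negative control and baseline.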

In assay [15] the target is Signal transducer and activator of transcription 3 (Homo sapiens) (UniProt P40763). The assay can be described thus: ATG_STAT3_CIS: Attagene CIS-FACTORIAL HepG2 Assay for human Signal Transducer and Activator of Transcription 3 (STAT3) (AID 2282963). To be noted: HepG2, Attagene cis-factorial STAT3 reporter transcription; actives raise or lower the signal. The method in brief: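 HepG2 cells transiently transfected with cis-element-driven multiple reporter transcription units; after 24 h chemical exposure, reporter mRNA measured by RT-PCR, 6-FAM primer-extension labelling, HpaI digestion and capillary electrophoresis. Bidirectional fitting versus DMSO baseline.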

The nature of assay [16]: ATG_TA_CIS: Attagene CIS-FACTORIAL HepG2 Assay for human TA Basal Promoter (AID 2282964). To be noted: HepG2 Attagene CIS-factorial TA basal promoter reporter; actives raise or lower the signal. The method in brief: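 Background internal-marker endpoint from a 52-component HepG2 cis-reporter panel. Cells treated 24 h; reporter transcripts quantified via RT-PCR and CE fluorescence against DMSO baseline.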

A short description of assay [17]: ATG_TCF_b_cat_CIS: Attagene CIS-FACTORIAL HepG2 Assay for human T-Cell-Factor with beta-catenin (TCF/b-cat) (AID 2282965). To be noted: HepG2 TCF/beta-catenin cis-reporter transcription, actives raise or lower the signal. In a few lines: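 HepG2 cells transiently transfected with multiple cis-promoter-regulated reporter transcription units, so endogenous transcription factor activity is measured. Reporter mRNA read 24 hours after dosing by RT-PCR, fluorescent labelling and capillary electrophoresis; bidirectional fitting against DMSO.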

Assay [18] is described as follows: ATG_TAL_CIS: Attagene CIS-FACTORIAL HepG2 Assay for human TAL Basal Promoter (AID 2282966).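 Further: background control endpoint measuring basal TAL promoter reporter mRNA not a specific factor.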 To be noted: HepG2 Attagene cis-factorial TAL promoter reporter; actives raise or lower the signal. The method in brief: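 HepG2 cells were transiently transfected with promoter-driven multiplexed reporter units and dosed for 24 h. Reporter mRNA was measured by RT-PCR with capillary electrophoresis fluorescence; bidirectional fits used DMSO as baseline, serving as a background control.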

Assay [19] can be described thus: ATG_TGFb_CIS: Attagene CIS-FACTORIAL HepG2 Assay for human Transforming Growth Factor (TGF) (AID 2282967). To be noted: HepG2 Attagene CIS TGFb reporter, mRNA transcription; actives raise or lower the signal. The method in brief:
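Liver HepG2 line, cis-factorial reporter panel, 24 h dosing. Quantitation: RT-PCR products labeled with 6-FAM, cut with HpaI, resolved by capillary electrophoresis; DMSO-referenced bidirectional analysis.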

Assay [20] is described as follows: ATG_VDRE_CIS: Attagene CIS-FACTORIAL HepG2 Assay for human Vitamin D Receptor Element (VDRE) (AID 2282968). Particulars: HepG2 VDRE cis-reporter transcription, actives raise or lower the signal. The method in brief:
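HepG2 cells transiently transfected with cis-element reporter units, dosed 24 h; reporter mRNA measured by RT-PCR, 6-FAM labeling, HpaI digestion and capillary electrophoresis. Activity fitted bidirectionally against DMSO baseline.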

Each structure is given as a SMILES string. Activity calls are given as the source filed them. How the source made its calls: active means hit-call score of the fitted dose curve at least 0.9, where 1 is the maximum; inactive means score below 0.9.

Chain of Heat shock factor protein 1 (Homo sapiens) (Q00613 whole entry, looked up): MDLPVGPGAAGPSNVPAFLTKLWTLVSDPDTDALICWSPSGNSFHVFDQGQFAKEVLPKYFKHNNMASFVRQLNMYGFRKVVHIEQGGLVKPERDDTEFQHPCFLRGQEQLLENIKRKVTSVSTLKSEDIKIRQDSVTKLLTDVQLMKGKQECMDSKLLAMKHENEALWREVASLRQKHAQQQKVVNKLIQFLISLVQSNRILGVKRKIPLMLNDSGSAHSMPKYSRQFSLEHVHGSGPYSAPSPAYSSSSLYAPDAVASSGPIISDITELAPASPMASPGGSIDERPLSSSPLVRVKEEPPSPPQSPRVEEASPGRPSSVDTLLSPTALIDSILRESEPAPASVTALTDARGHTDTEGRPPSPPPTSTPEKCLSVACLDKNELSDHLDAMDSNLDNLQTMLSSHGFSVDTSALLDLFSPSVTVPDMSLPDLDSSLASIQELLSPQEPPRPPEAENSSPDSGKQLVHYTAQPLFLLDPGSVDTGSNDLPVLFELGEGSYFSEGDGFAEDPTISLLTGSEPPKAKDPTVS
Chain of Hepatocyte nuclear factor 6 (Homo sapiens) (Q9UBC0 whole entry, looked up): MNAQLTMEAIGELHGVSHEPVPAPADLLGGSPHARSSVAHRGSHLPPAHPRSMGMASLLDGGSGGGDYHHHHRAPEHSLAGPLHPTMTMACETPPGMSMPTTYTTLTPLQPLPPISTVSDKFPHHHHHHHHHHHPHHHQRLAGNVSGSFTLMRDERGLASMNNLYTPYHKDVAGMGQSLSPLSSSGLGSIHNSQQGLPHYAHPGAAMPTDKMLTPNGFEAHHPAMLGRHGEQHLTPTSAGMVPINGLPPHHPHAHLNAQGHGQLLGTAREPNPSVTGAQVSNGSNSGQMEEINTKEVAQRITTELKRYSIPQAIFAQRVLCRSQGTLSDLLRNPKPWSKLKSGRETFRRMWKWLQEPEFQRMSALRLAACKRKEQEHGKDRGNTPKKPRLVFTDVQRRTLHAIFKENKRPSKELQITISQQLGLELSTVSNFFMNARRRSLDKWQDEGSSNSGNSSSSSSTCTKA
Chain of Hypoxia-inducible factor 1-alpha (Homo sapiens) (Q16665 whole entry, looked up): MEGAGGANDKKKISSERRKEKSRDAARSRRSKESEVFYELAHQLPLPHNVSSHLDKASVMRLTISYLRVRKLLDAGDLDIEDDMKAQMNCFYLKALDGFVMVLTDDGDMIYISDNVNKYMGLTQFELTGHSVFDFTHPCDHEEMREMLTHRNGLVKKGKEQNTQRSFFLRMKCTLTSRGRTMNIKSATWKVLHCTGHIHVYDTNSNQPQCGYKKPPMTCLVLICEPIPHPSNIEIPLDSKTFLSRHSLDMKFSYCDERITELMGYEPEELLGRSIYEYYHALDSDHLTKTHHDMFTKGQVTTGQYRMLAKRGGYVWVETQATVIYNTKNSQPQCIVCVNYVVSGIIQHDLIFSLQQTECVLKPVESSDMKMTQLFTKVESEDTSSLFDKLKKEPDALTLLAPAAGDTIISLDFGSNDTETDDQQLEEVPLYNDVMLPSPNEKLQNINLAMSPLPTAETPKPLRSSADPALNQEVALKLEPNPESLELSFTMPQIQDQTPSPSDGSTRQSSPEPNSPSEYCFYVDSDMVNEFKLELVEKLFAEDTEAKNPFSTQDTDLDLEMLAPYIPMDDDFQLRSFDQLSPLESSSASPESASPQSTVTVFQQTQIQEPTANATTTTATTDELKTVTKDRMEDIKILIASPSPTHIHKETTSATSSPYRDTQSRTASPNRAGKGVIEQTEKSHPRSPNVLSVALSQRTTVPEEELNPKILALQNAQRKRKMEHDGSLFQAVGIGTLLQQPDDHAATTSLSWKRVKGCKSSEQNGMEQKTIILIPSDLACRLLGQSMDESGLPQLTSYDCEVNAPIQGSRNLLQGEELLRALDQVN
Chain of Signal transducer and activator of transcription 3 (Homo sapiens) (P40763 whole entry, looked up): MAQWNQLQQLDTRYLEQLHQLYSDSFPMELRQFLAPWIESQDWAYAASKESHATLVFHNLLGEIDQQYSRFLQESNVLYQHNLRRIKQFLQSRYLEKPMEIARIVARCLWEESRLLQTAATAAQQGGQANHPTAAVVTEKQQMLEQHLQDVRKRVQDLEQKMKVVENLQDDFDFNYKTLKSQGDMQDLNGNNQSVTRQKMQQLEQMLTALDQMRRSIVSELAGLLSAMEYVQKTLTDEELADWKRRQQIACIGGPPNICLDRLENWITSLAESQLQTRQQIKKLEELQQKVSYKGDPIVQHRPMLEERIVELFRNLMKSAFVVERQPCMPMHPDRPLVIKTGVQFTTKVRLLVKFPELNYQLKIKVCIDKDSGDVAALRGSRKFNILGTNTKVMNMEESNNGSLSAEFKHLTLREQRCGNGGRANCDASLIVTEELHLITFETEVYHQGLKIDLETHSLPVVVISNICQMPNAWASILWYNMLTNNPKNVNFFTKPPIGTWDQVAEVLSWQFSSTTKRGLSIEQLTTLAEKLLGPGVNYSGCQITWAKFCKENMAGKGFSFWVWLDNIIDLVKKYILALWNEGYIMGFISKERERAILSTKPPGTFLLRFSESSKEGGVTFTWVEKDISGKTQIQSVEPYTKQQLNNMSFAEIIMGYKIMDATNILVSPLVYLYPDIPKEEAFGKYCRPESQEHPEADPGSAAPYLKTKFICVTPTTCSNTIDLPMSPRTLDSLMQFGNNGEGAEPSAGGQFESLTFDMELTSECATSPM
Chain of Paired box protein Pax-6 (Homo sapiens) (P26367 whole entry, looked up): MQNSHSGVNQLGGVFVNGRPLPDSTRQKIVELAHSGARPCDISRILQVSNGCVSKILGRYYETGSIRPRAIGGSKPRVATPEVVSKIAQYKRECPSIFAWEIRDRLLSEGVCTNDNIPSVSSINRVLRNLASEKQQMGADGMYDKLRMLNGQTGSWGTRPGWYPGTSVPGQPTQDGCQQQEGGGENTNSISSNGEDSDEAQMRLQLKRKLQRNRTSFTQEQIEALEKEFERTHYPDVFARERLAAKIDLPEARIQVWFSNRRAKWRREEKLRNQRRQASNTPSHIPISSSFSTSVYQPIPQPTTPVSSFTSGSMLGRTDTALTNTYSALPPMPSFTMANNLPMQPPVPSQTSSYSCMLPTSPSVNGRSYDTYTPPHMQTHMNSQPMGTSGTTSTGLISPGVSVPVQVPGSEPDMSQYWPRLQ
Chain of Transcription factor Sp1 (Homo sapiens) (P08047 whole entry, looked up): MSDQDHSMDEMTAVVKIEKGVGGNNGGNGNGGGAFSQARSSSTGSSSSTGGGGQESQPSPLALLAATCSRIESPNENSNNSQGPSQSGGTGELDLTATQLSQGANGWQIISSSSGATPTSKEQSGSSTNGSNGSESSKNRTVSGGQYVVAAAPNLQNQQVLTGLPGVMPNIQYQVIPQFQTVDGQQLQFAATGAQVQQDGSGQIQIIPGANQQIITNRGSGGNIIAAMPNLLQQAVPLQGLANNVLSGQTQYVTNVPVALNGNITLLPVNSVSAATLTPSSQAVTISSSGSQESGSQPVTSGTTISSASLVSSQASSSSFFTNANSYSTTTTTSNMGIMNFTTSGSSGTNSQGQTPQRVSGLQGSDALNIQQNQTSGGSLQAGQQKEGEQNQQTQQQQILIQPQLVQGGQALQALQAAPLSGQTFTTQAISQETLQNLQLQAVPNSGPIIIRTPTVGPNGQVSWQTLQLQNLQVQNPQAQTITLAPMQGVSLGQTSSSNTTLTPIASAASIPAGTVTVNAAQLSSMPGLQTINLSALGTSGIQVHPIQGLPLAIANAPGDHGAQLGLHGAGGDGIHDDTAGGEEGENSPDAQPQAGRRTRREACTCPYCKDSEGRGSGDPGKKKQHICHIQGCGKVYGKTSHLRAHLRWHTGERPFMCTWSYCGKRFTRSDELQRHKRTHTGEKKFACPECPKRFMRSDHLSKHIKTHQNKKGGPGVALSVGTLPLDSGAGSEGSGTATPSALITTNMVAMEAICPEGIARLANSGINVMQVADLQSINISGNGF

Turning to `C=CC(=O)[O][Sn]([CH2]CCC)([CH2]CCC)[CH2]CCC`, the call in assay [1], in assay [2], in [3], in assay [11], in [16] and in [17] was inactive. For the same molecule, the result in [18] was inactive. Further, the AC50 in [4] is 0.657 µM (active); in assay [5] it was 0.645 µM (active); in [6], 0.412 µM (active); in [7], 0.321 µM (active); in [8] it was 0.52 µM (active); in assay [9], 0.744 µM (active). Moreover, the AC50 in [10] was 0.00687 µM (active); in assay [12], 0.67 µM (active); in assay [13], 0.504 µM (active); in assay [14] it was 0.189 µM (active); in assay [15], 0.657 µM (active); in assay [19], 0.367 µM (active). Also, the AC50 in [20] was 0.266 µM (active).

In the case of `CCCCCCCCCCCCN(C)C`, the result in assay [1], in assay [2], in [3], in [4], in [6] and in assay [7] was inactive. Also, the call in assay [8], in assay [10], in assay [11], in assay [12], in assay [15] and in assay [16] was inactive. Also, in assay [19], the call was inactive. In addition, the AC50 is 56.1 µM (active) in assay [5]; 58.6 µM (active) in assay [9]; 53.2 µM (active) in assay [13]; 49 µM (active) in assay [14]; 48.4 µM (active) in [17]; 51.4 µM (active) in assay [18]. For the same molecule, the AC50 in assay [20] is 33.4 µM (active).

As for `C#CCO`, the molecule was called inactive in assay [1], in assay [2], in assay [3], in assay [4], in [5] and in assay [6]. In addition, the result in assay [7], in assay [8], in assay [9], in assay [10], in assay [11] and in assay [12] was inactive. Further, the result in assay [13], in assay [14], in [15], in assay [16], in assay [17] and in [18] was inactive. For the same molecule, the molecule was called inactive in [20].

Values taken from PubChem BioAssay (EPA / NIEHS).
